Reference: the supplement of paper PMC13380429
A number with no mark means an inactive call.

System: Vero E6 infected with SARS-CoV-2
Test: inhibition of SARS-CoV-2 cytopathic effect; higher = more antiviral protection, active = above 15
Details: 48 h

SMILES | inhibition of SARS-CoV-2 cytopathic effect (1 nM) [%] | inhibition of SARS-CoV-2 cytopathic effect (8.33 nM) [%] | inhibition of SARS-CoV-2 cytopathic effect (100 nM) [%] | inhibition of SARS-CoV-2 cytopathic effect (833.33 nM) [%] | inhibition of SARS-CoV-2 cytopathic effect (10000 nM)
C[C@H](Oc1cc(-c2cnn(C3CCNCC3)c2)cnc1N)c1c(Cl)ccc(F)c1Cl [crizotinib-(S)] | 0.35 | -0.2 | -0.33 | -0.47 | 54.7% (active)
CC(C)(C)NCC(O)COc1cc(Cl)ccc1Cl (stereo not given) [cloranolol] | -3.31 | -3.27 | -3.87 | -3.29 | -8.51%
COc1ccc(CCN(C)CCc2ccc(OC)c(OC)c2)cc1OC | 0.34 | 3.91 | 0.58 | 4.35 | 3.64%
O=C(O)CCCCC(CCSCc1ccccc1)SCc1ccccc1 (stereo not given) | 1.25 | 1.84 | 3.04 | 0.34 | -0.88%
CO[C@H]1C[C@@H]2CC[C@@H](C)[C@@](O)(O2)C(=O)C(=O)N2CCCC[C@H]2C(=O)O[C@H]([C@H](C)C[C@@H]2CC[C@@H](O)[C@H](OC)C2)CC(=O)[C@H](C)/C=C(\C)[C@@H](O)[C@@H](OC)C(=O)[C@H](C)C[C@H](C)/C=C/C=C/C=C/1C [sirolimus] | -1.48 | -3.33 | -1.82 | -0.23 | -0.88%
